Source: PubChem
KCNQ2 inh: KCNQ2 (rat) channel inhibition; CHO-K1 KCNQ2, FluxOR thallium flux, 20 min; stronger effect = lower value; 310,000 tested, 1.1% active; O88943; B-score at 10 µM; AID 2156;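 active = fluorescence ratio B-score at most minus 3 library SDs, with starting brightness B-score within 2 library SDs, cut at about -5.5 in these data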
KCNQ2 pot: KCNQ2 (rat) channel potentiation. O88943. CHO-K1 KCNQ2, FluxOR thallium flux fluorescence; stronger effect = higher value. B-score at 10 µM. 310,000 tested, 0.54% active;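 active = fluorescence ratio B-score at least 3 SD of library B-scores, with initial fluorescence B-score within 3 of them, cut at about 5.3 in these data; same plate scores as AID 2156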;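 note: B-score of peak minus minimum over baseline fluorescence ratio after K+ and Tl+ stimulus; positive B-score means potentiation of KCNQ2 with more thallium influx and brighter signal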
Kir21 conf inh: confirmation of mouse Kir2.1 potassium channel inhibitors. Kir2.1-expressing cells, FluxOR thallium flux fluorescence; stronger effect = lower value. shares compounds with KCNQ2 pot. Tl flux remaining, % of negative control (stronger effect = lower value), % at 10 µM. 2,300 tested, 41% active;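 active = Primary-screen hit whose thallium flux fell at least 3 control SD below untreated wells in both duplicates, with normal baseline fluorescence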;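 note: 0% = blank wells without stimulus and 100% = stimulated no-compound controls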
HEK293 Tl flux: alters thallium flux in parental HEK293 cells, Kir2.1 counter-screen. shares compounds with KCNQ2 pot. FluxOR signal as % of negative control (100 = no effect), % at 10 µM. 2,300 tested, 19% active. FluxOR thallium flux fluorescence; 0% = unstimulated blank wells;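 active = dye signal at least 3 control SD above or below untreated wells in both duplicates, raw fluorescence within 3, either direction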;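 note: percent is based on the flux ratio of peak minus minimum fluorescence over baseline F0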
CHO-K1 Tl ctr: parental CHO-K1 activity in KCNQ2 potentiator counter-screen | 1,200 tested, 43% active | activity increase over 3SD of controls, % at 10 µM | shares compounds with KCNQ2 pot | parental CHO-K1 cells, FluxOR thallium flux fluorescence; zero = vehicle mean+3SD, 100% = vehicle-minus-blank window | AID 2282;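 active = signal rise of at least 3 SD above the untreated control mean, in both duplicate wells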;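 note: counter screen of KCNQ2 potentiator hits so any rise reflects channel-independent effects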
KCNQ1 sel pot: tests whether KCNQ2 potentiators also act on human KCNQ1 | shares compounds with KCNQ2 pot | 1,200 tested, 28% active | CHO KCNQ1 stable, FluxOR thallium flux fluorescence; beyond 3SD, as % of vehicle-control signal | activation over 3SD threshold, % at 10 µM;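 active = fluorescence ratio rise of at least 3 SD of vehicle wells above their mean, in both replicate wells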;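 note: 0% = vehicle mean plus 3 SD and 100% = vehicle minus unstimulated blank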
KCNQ2 pot conf: rat KCNQ2 channel potentiator confirmation. shares compounds with KCNQ2 pot. CHO-KCNQ2 cells, FluxOR thallium flux fluorescence. potentiation, less the hit threshold, % at 10 µM. 1,200 tested, 68% active. AID 2287;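 active = fluorescence ratio rising 3 SD or more over the vehicle control mean in both replicates, plus primary screen hit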;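 note: peak minus minimum thallium fluorescence divided by baseline after K/Tl stimulus; 0% = vehicle mean plus 3 SD and 100% = vehicle minus unstimulated blank difference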
Kir2-1 sel: mouse Kir2.1 off-target activity of KCNQ2 potentiators; shares compounds with KCNQ2 pot; HEK293 Kir2.1, FluxOR thallium flux fluorescence; activity over 3SD threshold, % at 10 µM; 1,200 tested, 2% active;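 active = fluorescence ratio rise of at least 3 SD above the vehicle-control mean, seen in both replicates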;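 note: 0% = vehicle mean plus 3 SD and 100% = vehicle minus no-stimulus blank window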
KCNQ2 W236L MoA: rat KCNQ2 W236L mutant potentiation by KCNQ2 potentiators; 940 tested, 10% active; current increase over 3SD of negative controls (%), stronger effect = higher value, % at 25 µM; CHO KCNQ2-W236L, automated patch clamp current; shares compounds with KCNQ2 pot;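 active = current increase at least 3 SD of the untreated controls above them in both duplicate recordings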
Target sequence (O88943 whole entry W236L, looked up): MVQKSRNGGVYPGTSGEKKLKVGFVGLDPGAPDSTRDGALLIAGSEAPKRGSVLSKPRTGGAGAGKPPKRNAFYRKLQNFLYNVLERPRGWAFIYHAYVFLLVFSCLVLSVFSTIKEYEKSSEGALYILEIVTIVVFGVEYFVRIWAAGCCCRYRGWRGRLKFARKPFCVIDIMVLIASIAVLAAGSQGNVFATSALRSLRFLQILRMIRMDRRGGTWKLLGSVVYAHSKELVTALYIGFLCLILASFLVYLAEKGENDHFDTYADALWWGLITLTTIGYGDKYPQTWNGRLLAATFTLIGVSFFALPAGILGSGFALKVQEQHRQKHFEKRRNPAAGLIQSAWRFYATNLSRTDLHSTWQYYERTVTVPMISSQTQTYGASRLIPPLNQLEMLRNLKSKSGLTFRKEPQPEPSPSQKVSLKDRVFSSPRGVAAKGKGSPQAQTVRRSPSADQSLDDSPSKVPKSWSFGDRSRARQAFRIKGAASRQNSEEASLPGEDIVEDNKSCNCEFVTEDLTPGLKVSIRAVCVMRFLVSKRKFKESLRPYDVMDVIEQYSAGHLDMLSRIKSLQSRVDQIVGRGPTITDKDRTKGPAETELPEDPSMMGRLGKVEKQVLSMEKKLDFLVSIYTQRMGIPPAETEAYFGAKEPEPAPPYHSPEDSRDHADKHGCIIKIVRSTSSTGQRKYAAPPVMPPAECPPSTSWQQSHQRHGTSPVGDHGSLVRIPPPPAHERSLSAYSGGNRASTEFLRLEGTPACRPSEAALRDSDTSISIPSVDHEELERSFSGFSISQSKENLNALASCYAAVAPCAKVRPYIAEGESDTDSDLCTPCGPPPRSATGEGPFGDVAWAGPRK
An asterisk follows results filed as active; i = inactive; . = not tested or not shown. An excerpt weighted towards active compounds, which were near 1.6% of everything screened.

SMILES	KCNQ2 inh	KCNQ2 pot	Kir21 conf inh	HEK293 Tl flux	others
COc1ccc(OCC(=O)N2N=C(C)CC2(O)C(F)(F)F)cc1 (configuration not stated)	i	.	.	.
CCc1nc(N[C@@H](Cc2c[nH]c3ccccc23)C(=O)O)c2oc3ccccc3c2n1	i	0.67	.	.
CC(CCc1ccc(O)cc1)NC1c2ccccc2-c2ccccc21 (configuration not stated)	i	2.8	33%*	i
CCc1nc(SCC(=O)Nc2nc3c(s2)CCCC3)c2ccccc2n1	i	.	.	.
COc1ccc(C(=O)Nc2cccc(C)c2)cc1S(=O)(=O)N1CCOCC1	i	0.04	.	.
CCCc1nc(SCC(=O)N2CCC(C)CC2)c2c(=O)n(C)c(=O)n(C)c2n1	i	25*	i	i	CHO-K1 Tl ctr=-8;KCNQ1 sel pot=-18;KCNQ2 pot conf=141*;Kir2-1 sel=-39;KCNQ2 W236L MoA=i
CN(C)c1ccc(-c2nnn(CC(=O)Nc3ccc4c(c3)OCCO4)n2)cc1	i	1.2	.	.
S=c1[nH]nc(-c2cccs2)n1/N=C/c1c(Cl)cccc1Cl	i	7.4*	i	i	CHO-K1 Tl ctr=-4;KCNQ1 sel pot=-20;KCNQ2 pot conf=7.3*;Kir2-1 sel=-38;KCNQ2 W236L MoA=i
CCOc1cc(NC(=S)NCC2CCCO2)c(OCC)cc1NC(=O)c1ccc(OC)cc1 (configuration not stated)	i	.	.	.
CCCOC(=O)c1ccc(Oc2c(-c3ccc(OCC)cc3O)n[nH]c2C)cc1	i	.	.	.
Cc1cc(Cl)ccc1Oc1ccccc1C(=O)CC#N	i	.	.	.
Cc1cccc(Nc2nc(N3CCOCC3)nc(N3CCOCC3)n2)c1	i	0.48	.	.
O=C(Nc1ccc2cn[nH]c2c1)c1ccc(Cl)c(S(=O)(=O)N2CCOCC2)c1	i	.	.	.
O=C(c1ccco1)[C@@H]1[C@@H]2C(=O)N(c3ccccc3)C(=O)[C@@H]2C2c3ccccc3C=CN21 (some centres not stated)	i	.	.	.
Cc1cc(S(=O)(=O)N2CCCc3ccccc32)ccc1-n1cnnn1	i	0.68	.	.
NCC12CC3CC(C1)CC(c1ccc(Br)cc1)(C3)C2	i	.	34%*	i
Cc1cccc(NC(=O)C(=O)NNC(=O)c2ccc(C(C)(C)C)cc2)c1	i	16*	i	i	CHO-K1 Tl ctr=22*;KCNQ1 sel pot=4.1*;KCNQ2 pot conf=44*;Kir2-1 sel=-31;KCNQ2 W236L MoA=i
CN(Cc1ccc(OC(F)F)cc1)Cc1nc2c(Br)cc(Br)cc2c(=O)[nH]1	i	.	.	.
Cc1cc(C(=O)OC(C)C(=O)N2CCc3ccccc32)ccc1[N+](=O)[O-] (configuration not stated)	i	0.88	.	.
Cc1c(NC(=O)c2cnn3cccnc23)c(=O)n(-c2ccccc2)n1C	i	.	.	.
CCOC(=O)C1CCN(C(=O)c2cccc(Cl)c2)CC1	i	0.56	.	.
CN(C)CCOCCOc1ccc(Cl)cc1C(C)(C)C	i	.	34%*	i
O=C(Cc1ccc(Cl)cc1)Nc1ccc(C(=O)N2CCOCC2)cc1	i	0.34	.	.
Cc1cc(C)n(-c2nc3ccccc3nc2N2CCCC2)n1	i	.	.	.
CN(C(=O)Nc1ccc(Cl)cc1Cl)C1CCCC1	i	.	.	.
SMILES	KCNQ2 inh	KCNQ2 pot	Kir21 conf inh	HEK293 Tl flux	others
Nc1[nH]n2c(=O)cc(-c3ccccc3)nc2c1N=Nc1ccccc1	i	6.6*	i	i	CHO-K1 Tl ctr=-28;KCNQ1 sel pot=-25;KCNQ2 pot conf=9.8*;Kir2-1 sel=-21;KCNQ2 W236L MoA=i
Cc1noc(C)c1CSc1nc2ccccc2n1CCc1ccccc1	-6*	-6	66%*	i
COc1cc(/C=C2/NC(=O)NC2=O)cc(Br)c1OCc1cccc(C(=O)O)c1	i	.	.	.
CCCCCCC1(C)NC(=S)N(c2ccccc2)N1 (configuration not stated)	i	.	.	.
CCN(CC)C(=S)SCC(=O)Nc1ccc(F)cc1	i	6.4*	i	i	CHO-K1 Tl ctr=-11;KCNQ1 sel pot=-15;KCNQ2 pot conf=3.2*;Kir2-1 sel=-43;KCNQ2 W236L MoA=i
COc1ccc(CN(C)C(=O)c2ccc(NC(=O)CC3SC(N4CCCC4)=NC3=O)cc2)c(OC)c1 (configuration not stated)	i	.	.	.
Cc1ccc(S(=O)(=O)Nc2cc(C(C)C)c(O)cc2C)cc1	i	.	34%*	71%*
Cc1ccc(Nc2nc(-c3c(C)n(C)n(-c4ccccc4)c3=O)c(C)s2)cc1	i	0.22	.	.
COCCOc1ccc(C(F)(F)F)cc1NC(=O)c1ccc(C)cc1	i	.	.	.
COc1ccc(NC(=O)C(=O)NNC(=O)COc2ccc(Cl)cc2)c(OC)c1	i	10*	i	318%*	CHO-K1 Tl ctr=0.6*;KCNQ1 sel pot=-31;KCNQ2 pot conf=21*;Kir2-1 sel=-12;KCNQ2 W236L MoA=i
O=C(/C=C/c1ccc(NC(=O)c2ccccc2-c2ccccc2C(=O)O)cc1)c1ccccc1	i	.	.	.
COc1ccc(NC(C)=O)cc1S(=O)(=O)N1CCc2ccccc21	i	1.7	.	.
N#Cc1c(N2CCN(C(=O)c3ccccc3)CC2)nc(-c2ccccc2)c2c1CCCC2	i	.	.	.
CCOC(=O)c1cccc(NC(=O)CCNS(=O)(=O)c2cccc3nonc23)c1	i	.	.	.
CN(C)CCCN1c2ccccc2CCc2ccc(Cl)cc21	i	.	41%*	i
CCCCn1nnc(NC(=O)CC23CC4CC(CC(C4)C2)C3)n1	i	20*	i	i	CHO-K1 Tl ctr=10*;KCNQ1 sel pot=-24;KCNQ2 pot conf=59*;Kir2-1 sel=-34;KCNQ2 W236L MoA=i
O=C(Nc1ccccc1Br)c1ccccc1-c1ccccc1	i	.	.	.
CCCn1c(SCC(=O)Nc2ccc3c(c2)OCO3)nc2c1c(=O)n(C)c(=O)n2C	i	0.51	.	.
Cc1ccc(OCCOc2cccc3ccc(C)nc23)c([N+](=O)[O-])c1	i	.	.	.
COc1ccccc1-c1noc(CCC(=O)NC2CCCC2)n1	i	2.3	.	.
Cc1ccc(Cn2c(=N)n(CC(O)COc3ccccc3)c3ccccc32)cc1 (configuration not stated)	i	.	32%*	i
CCOC(=O)c1cc2sc(C)cc2n1CC(=O)NCc1ccc(F)cc1	i	.	.	.
Cc1cccc(C)c1NC(=S)NN1CCN(C)CC1	i	1.5	.	.
CCc1cc2c(CN(C)Cc3ccccc3F)cc(=O)oc2cc1O	i	.	i	i
Cc1ccc(C)c(NC(=O)c2ccccc2O)c1	i	0.05	.	.
COc1cccc(C2c3[nH]c4ccccc4c3C[C@H]3C(=O)N(C4CC4)CC(=O)N23)c1 (some centres not stated)	i	.	.	.
